Laboratory results taken from the supplement of paper PMC6555819.

Each sequence was assayed on VDR:RXRa (NR concentration 270 nM, RXRa partner concentration 90 nM) (assay: PBM binding z-score (relative to random genomic background probes); higher = stronger binding; sequences stand for … in GC…GCGATTGACAGCGTAGAATGAAGG).
Experimental: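 Protein-binding microarray (Agilent 4x180K custom design, double-stranded 60-nt probes: 5' GC cap, 34-nt variable region, 24-nt constant primer region; full probe sequence given). Purified or IVT nuclear receptor:RXRα heterodimers (3:1 NR:RXRα, mostly 270:90 nM) or homodimers were incubated for 1 h in PBS with 2% milk and no ligand, then detected with Alexa488 antibodies. Fluorescence from o1-orientation probes (~5 replicates averaged) was converted to z-scores against 500 random hg19 background probes. Variable regions are seed direct-repeat (DR0–DR5) sites, all their single-nucleotide variants and half-site ablations.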

Q: How did the PBM binding z-score turn out when CGAAATAGGTCAAAGGACAGTGAAAGGCGACGTA was run?
A: 2.5

Q: Which PBM binding z-score does the source give for TCGAGTAGGTTACCGGGGCATTCAGGGATGAAGA here?
A: 0.816

Q: How did the PBM binding z-score turn out when CTATGTAGGTTAAGGGGGTCATTCCGTTTGAAAG was run?
A: 7.25

Q: For GCTATTAGGTGAAAGGGCAACCGAATGATTCTCG, which PBM binding z-score is on record?
A: 0.806

Q: CCGAGTAGGTTACGAGGGGGCATTCTGTGCGAAT was tested. Which PBM binding z-score did it give?
A: 4.89

Q: For ATATGCAGGTTATCGGGTCATTCAGTTTGCGCAT, which PBM binding z-score is on record?
A: 5.27

Q: For CAAACTAGGTCACAGAGGTCGAAGTCCGTGCGTA, which PBM binding z-score is on record?
A: 6.75

Q: How did the PBM binding z-score turn out when TCGAGTAGGTTACGGGGGAATTCAGGGATGAAGA was run?
A: 1.25

Q: How did the PBM binding z-score turn out when CCGAGTATGTTACGAGGGGGCATTCAGTGCGAAT was run?
A: 4.06

Q: How did the PBM binding z-score turn out when CGAACTAGGTCAAAGGACAATGAAAGGCGACGTA was run?
A: 1.73

Q: How did the PBM binding z-score turn out when TAGCCTAGGTCATTTGGCCAGTATAGTACGCATC was run?
A: 2.52

Q: With ATTTGTAGGTTATCGGGTCATTCAGTTTGCGCAT as the sequence, how does the PBM binding z-score read?
A: 5.57

Q: With TTACCGAGGTGAAAGGTCGTTGATGCACGCCTTG as the sequence, how does the PBM binding z-score read?
A: 3.72

Q: CCTAGCAGGCCAGGGTCACCCAAGCATTTCGCTT was tested. Which PBM binding z-score did it give?
A: 2.96

Q: With ATCGAAAGGTCGAAGGTGACTATACCCACCCGAA as the sequence, how does the PBM binding z-score read?
A: 2.9

Q: How did the PBM binding z-score turn out when TAGCCTCGGTCATTCAGGGGCCAGTATAGAAAGC was run?
A: 0.169

Q: With CCTAGTTGGTCAAGGTCACGCACGCTATAGGTAC as the sequence, how does the PBM binding z-score read?
A: 4.45

Q: Which PBM binding z-score does the source give for CGTCGGAGGACAGAAGGTCAGAGCTGTCCGCTTT here?
A: 0.797

Q: How did the PBM binding z-score turn out when CGACCTAGGTCAAAGGACAGTGAAAGGCGACGTA was run?
A: 2.05

Q: With CTCGAAAGGTGGTGCTCAGGTGAGTATACCAAAC as the sequence, how does the PBM binding z-score read?
A: -0.508

Q: ATATGTAGGTTAGGGTCATGCAGAAAGTAGGGAA was tested. Which PBM binding z-score did it give?
A: 4.36

Q: How did the PBM binding z-score turn out when TTACCAAGGTGAAAGGTCGGTGATGCACGCCTTG was run?
A: 1.38

Q: With CGTCAAAGTTCAAGGTAAAGTAACAGAAAGCAGC as the sequence, how does the PBM binding z-score read?
A: 3.4

Q: With CGAACTATGTCACCAGGACAGTGAAGAGGTTGGA as the sequence, how does the PBM binding z-score read?
A: 0.173

Q: Which PBM binding z-score does the source give for CCGAGTAGGTTACGAGGGTGCATTCAGTGCGAAT here?
A: 4.73

Q: Which PBM binding z-score does the source give for ACTAGTTGGTCAGCTGAGGTCACACACAATTCGG here?
A: 4.67

Q: Which PBM binding z-score does the source give for CCGAGTAGGTTACGAGGGGGCGTTCAGTGCGAAT here?
A: 4.72

Q: Which PBM binding z-score does the source give for CGAACTAGGCCACCAGGACAGTGAAGAGGTTGGA here?
A: -0.817

Q: How did the PBM binding z-score turn out when CCTAGTTGGTCAGGAAGTCACACACCGGATATGA was run?
A: 0.604

Q: With CCTTACCGGTCAAGGTTATAGCACGGGTGGTACG as the sequence, how does the PBM binding z-score read?
A: 0.829

Q: Which PBM binding z-score does the source give for CCGAGTTGGTTACGAGGGGGCATTCAGTGCGAAT here?
A: 4.32

Q: For CATACAGGGTAAGCTAGGCCAGAGTAGGGACGGC, which PBM binding z-score is on record?
A: -0.528

Q: Which PBM binding z-score does the source give for ATATGTAGGTTACATGCGGGTCATTCAGGCTATG here?
A: 3.78

Q: For ATATGTAGGTTAGGGTCATTGAGAAAGTAGGGAA, which PBM binding z-score is on record?
A: 4.27

Q: With TCTAGTTGGTCGCGGAGGTCACACACGACGGGTA as the sequence, how does the PBM binding z-score read?
A: 4.55

Q: GATACACGGTCAAGGCCAGAGTACGCGTATTGAT was tested. Which PBM binding z-score did it give?
A: -0.0304

Q: Which PBM binding z-score does the source give for CGAACTAGGTCAAAGGACAGTAAAAGGCGACGTA here?
A: 1.55

Q: For TAGCCTAGGTCAGATCGGGGCAGTATACGCTATA, which PBM binding z-score is on record?
A: 1.56

Q: AGTCAAAGGTCAGGACGAGGTAACGTAAAGCACG was tested. Which PBM binding z-score did it give?
A: 4.83

Q: CCGACTGGGGCAAAGGTTACCACACTCAGTACGA was tested. Which PBM binding z-score did it give?
A: 1.81
